Measurements taken from PubChem BioAssay AID1117319 (Southern Research Institute, 2015).
Among all 260,000 compounds or so, about 1,500 (0.58%) were called active. About 5% were inconclusive and are not listed.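 How the source made its calls: active means inhibition above a set limit at one or more doses, reproduced on every date tested; inconclusive means results disagree between test dates, or hit never tested in dose response; inactive means the rest.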 These entries were drawn from the full list. Results with a measured potency or affinity are listed apart.

target: Virion infectivity factor (Human immunodeficiency virus type 1 group M subtype B (isolate BH10)) + Virion infectivity factor (Human immunodeficiency virus type 1 group M subtype B (isolate BRU/LAI)) + Virion infectivity factor (Human immunodeficiency virus type 1 group M subtype B (isolate PCV12)) + Virion infectivity factor (Human immunodeficiency virus type 1 group M subtype B (isolate HXB2)) + DNA dC->dU-editing enzyme APOBEC-3G (Homo sapiens) (UniProt P69720+P69721+P69722+P69723+Q9HC16); test: inhibitors of Vif binding to APOBEC3G peptide, primary screen, biochemical, TR-FRET, GST-Vif 1-94, biotin-A3G peptide, dose response retest (AID 1117319); settings: hits give high values;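 further: Vif residues 1-94 fused to GST binding biotinylated APOBEC3G peptide 110-148; 0% = full assay without inhibitor and 100% = GST in place of GST-Vif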

inhibition, inactive:
O=C(c1nc(-c2ccccc2)n(-c2ccccc2)n1)N1CCCCCC1 2.5%, O=C(NNC(=O)c1cc(Cl)ccc1O)c1cccc(S(=O)(=O)N2CCOCC2)c1 4.69%, COc1cccc(C(=O)NCc2ccc(N3CCN(C(=O)OC(C)(C)C)CC3)cc2)c1 4.61%, CCN(CC)c1ccc(C(=O)Nn2cnc3ccccc3c2=O)cc1 -13%, CCNc1nc(-c2cc(C)n(Cc3ccco3)c2C)cs1 8.76%, Cc1cc(-c2csc(N)n2)c(C)n1Cc1ccco1 20.6%, Cc1ccccc1NS(=O)(=O)c1cc(C(=O)NCCSC2CCCCC2)ccc1C 4.25%, Cc1cc(C)c2c(=O)[nH]c(=O)n(Cc3ccccc3)c2n1 11.8%, CCCCCCCCn1c2c(c(=N)c3ccccc31)CCC2 1.93%, O=C1CN(/N=C/c2ccc([N+](=O)[O-])o2)C(=O)N1 6.04%, O=C1NC(=S)S/C1=C\c1cccc([N+](=O)[O-])c1 0.14%, CCC1(C)Cc2ccccc2-c2nc(NCCCO)n(-c3ccccc3)c(=O)c21 (stereo not given) -4.2%, CC(C)COC(=O)Nc1nnc(SCCOc2ccccc2)s1 -6.77%, O=C(c1cc2c(s1)-c1ccccc1OC2)N1CCN(c2ccccn2)CC1 -16.4%, CCOc1cc(C(=O)OCC(=O)Nc2cc(C)on2)cc(OCC)c1OCC -2.84%, Clc1ccc(OCc2nn3c(-c4ccco4)nnc3s2)cc1 2%, Clc1ccc(OCc2nn3c(-c4ccccc4)nnc3s2)c(Cl)c1 -0.95%, COc1ccc(CN(C)C2CCCCC2)c(C)c1C -2.5%, COc1ccccc1NC(=O)CSc1nnc(CC(=O)Nc2ccccc2C)n1C -12.1%, CCOc1cccc(N2C(=O)CC(N3CCN(c4nc5ccccc5s4)CC3)C2=O)c1 (stereo not given) -1.33%, O=C(N/N=C/c1ccc(O)c([N+](=O)[O-])c1)c1ccncc1 -22.5%, Clc1cccc(/C=N\Nc2nccs2)c1 -1.1%, COc1ccc(C(=O)NCc2ccncc2)cc1OC 24.8%, O=C(O)c1cc(N=Nc2c(O)[nH]c3ccc([N+](=O)[O-])cc23)ccc1Cl 10%, Cc1onc(-c2c(Cl)cccc2Cl)c1NC(=O)NNc1c(Cl)cncc1Cl -3.28%, CCOC=C1SC(=S)N(c2ccccc2OC)C1=O -1.46%, COc1ccccc1NC(=S)N1CCCCCC1 -0.41%, CC(=O)Nc1ccc(NC(=O)CCc2ccc(C)o2)cc1 3.07%, CCc1ccc(CCC(=O)Nc2ccc(S(N)(=O)=O)cc2)o1 68.2%, O=C(COC(=O)COc1cccc(Br)c1)NCc1ccc2c(c1)OCO2 -4.12%, CCOc1ncccc1C(=O)OCC(=O)c1c(N)n(C)c(=O)n(C)c1=O -0.62%, CCN(CC(=O)Nc1c(F)cccc1F)C(=O)c1c(-c2ccccc2Cl)noc1C 10.1%, C=CCn1c(COc2ccc(Cl)cc2)nnc1SCc1ccc(C#N)cc1 -5.86%, CCc1c(C)[nH]c2ccccc2c1=O 22.4%, Cc1[nH]c2ccccc2c1-c1nc2ccccc2[nH]1 24.1%, CCOc1ccc(CCNC(=O)CS(=O)Cc2nc(-c3ccc(C)cc3)oc2C)cc1 (stereo not given) 5.23%, COc1ccc(N2CCN(Cc3cc(=O)oc4cc(C)c(Cl)c(C)c34)CC2)cc1 4.75%, O=C(NCCc1ccccc1)C1CCN(S(=O)(=O)c2cccc3nonc23)CC1 -0.8%, O=C(NCCN1CCN(c2ccccc2)CC1)C1CCN(S(=O)(=O)c2cccc3nsnc23)CC1 -4.91%, Cc1cc(=O)[nH]c(SCCCOc2ccccc2Cl)n1 -1.03%, CCSc1n[nH]c2nc3c(c(=O)n12)C1(CCCCC1)Cc1ccccc1-3 -15.1%, CCN(CC)C(=O)CSc1nnc(-c2ccccn2)n1-c1ccccc1OC -5.38%, O=[N+]([O-])c1cc(Cc2ccccc2)cc(C=Nc2ccc(N3CCOCC3)cc2)c1O 23.6%, Oc1c(Br)cc(Cl)cc1C=Nc1ccc(N2CCOCC2)cc1 29.3%, COc1cccc(C(=O)Nc2ccc(NC(=O)c3ccco3)c(Cl)c2)c1 -3.2%, Cc1ccc(-c2cc(C(F)(F)F)n3nc(C(=O)Nc4ccon4)cc3n2)cc1C 10.8%, COc1ccc(/C=N/NC(=O)Cn2ccnc2C)cc1OC -2.05%, Cc1nccn1CC(=O)N/N=C/c1cccc(O)c1 2.96%, CNC(=O)C(=O)N/N=C/c1ccc(Br)cc1 17.2%, COc1ccc(NC(=O)COc2ccccc2Cl)cc1S(=O)(=O)N1CCCCC1 11.7%, O=C(CNS(=O)(=O)c1ccccc1Br)OCC(=O)N1CCc2ccccc21 4.27%, Cc1onc(-c2c(F)cccc2Cl)c1C(=O)N1CCOC12CCCCC2 -10.5%, Nc1ccc(S(=O)(=O)c2ccc(N)cc2)cc1 -4.69%, Nc1ccc(S(=O)(=O)c2cccc(N)c2)cc1 0.36%, COc1ccc(-c2csc3nc(C)nc(N4CCN(C(C)=O)CC4)c23)cc1OC -6.79%, COc1cc(S(=O)(=O)NC2CCCCC2)ccc1F -3.56%, COc1ccc(C2c3c(-c4ccccc4O)n[nH]c3C(=O)N2Cc2ccco2)cc1OC (stereo not given) -4.89%, NC(=O)C[C@@H]1N[C@]2(C(=O)Nc3ccccc32)[C@@H]2C(=O)N(C3CCCCC3)C(=O)[C@H]12 6.65%, CC(C)[C@@H]1N[C@]2(C(=O)Nc3ccccc32)[C@@H]2C(=O)N(c3cccc(C(F)(F)F)c3)C(=O)[C@@H]21 7.45%, C=CCNC(=S)N/N=C/c1ccc(N(CC)Cc2ccccc2)cc1 -8.07%
